The inhibition is the relative decrease from the control value, in per cent.

The source of these data is ChEMBL document CHEMBL1961873, “Compounds: GSK PKIS; Assays: Nanosyn kinase panel” (2012).

The target of experiment [1] is Glycogen synthase kinase-3 beta (Homo sapiens) (UniProt P49841). Conditions: at 1 µM.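 Note: reported values are mean percent inhibition of GSK3B.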
Experiment [2] addresses Homeodomain-interacting protein kinase 1 (Homo sapiens) (UniProt Q86Z02). The note with it: at 0.1 µM.
For experiment [3] the target is unchanged. The note with it: at 1 µM.
The target in experiment [4] is T1, Homeodomain-interacting protein kinase 4 (Homo sapiens) (UniProt Q8NE63).
T1 sequence (whole entry): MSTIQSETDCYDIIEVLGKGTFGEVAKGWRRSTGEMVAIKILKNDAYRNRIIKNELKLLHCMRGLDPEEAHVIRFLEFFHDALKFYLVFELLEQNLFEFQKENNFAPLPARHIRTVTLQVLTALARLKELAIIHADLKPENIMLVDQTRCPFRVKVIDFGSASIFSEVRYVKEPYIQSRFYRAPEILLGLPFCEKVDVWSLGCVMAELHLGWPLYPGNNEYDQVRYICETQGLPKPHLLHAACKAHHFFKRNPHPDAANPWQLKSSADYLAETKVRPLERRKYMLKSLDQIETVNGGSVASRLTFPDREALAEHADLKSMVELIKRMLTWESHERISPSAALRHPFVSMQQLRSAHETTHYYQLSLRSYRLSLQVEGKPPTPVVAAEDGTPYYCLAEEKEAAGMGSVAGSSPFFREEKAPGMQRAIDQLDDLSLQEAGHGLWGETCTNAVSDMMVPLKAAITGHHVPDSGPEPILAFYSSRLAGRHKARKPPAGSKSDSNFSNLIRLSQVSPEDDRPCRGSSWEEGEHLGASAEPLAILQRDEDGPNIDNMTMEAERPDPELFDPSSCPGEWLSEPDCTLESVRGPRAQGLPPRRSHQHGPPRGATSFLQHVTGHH
Conditions: at 0.1 µM.

Experiment [5] concerns the target T1, Homeodomain-interacting protein kinase 4 (Homo sapiens). The note with it: at 1 µM.
Experiment [6] has as its target Mitogen-activated protein kinase 9 (Homo sapiens) (UniProt P45984). Conditions: at 0.1 µM.
Experiment [7] has the same target. Conditions: at 1 µM.
Experiment [8] has as its target Mitogen-activated protein kinase 1 (Homo sapiens) (UniProt P28482). The note with it: at 0.1 µM.
The target is the same in experiment [9]. Conditions: at 1 µM.
Experiment [10] addresses Mitogen-activated protein kinase 3 (Homo sapiens) (UniProt P27361). Conditions: at 0.1 µM.
Experiment [11] has the same target. The note with it: at 1 µM.
Experiment [12] concerns the target SRSF protein kinase 3 (Homo sapiens) (UniProt Q9UPE1). The note with it: at 0.1 µM.
Experiment [13] shares this target. Conditions: at 1 µM.
Experiment [14] deals with Mitogen-activated protein kinase 14 (Homo sapiens) (UniProt Q16539). The note with it: at 0.1 µM.
Mitogen-activated protein kinase 14 (Homo sapiens), sequence (Q16539 whole entry): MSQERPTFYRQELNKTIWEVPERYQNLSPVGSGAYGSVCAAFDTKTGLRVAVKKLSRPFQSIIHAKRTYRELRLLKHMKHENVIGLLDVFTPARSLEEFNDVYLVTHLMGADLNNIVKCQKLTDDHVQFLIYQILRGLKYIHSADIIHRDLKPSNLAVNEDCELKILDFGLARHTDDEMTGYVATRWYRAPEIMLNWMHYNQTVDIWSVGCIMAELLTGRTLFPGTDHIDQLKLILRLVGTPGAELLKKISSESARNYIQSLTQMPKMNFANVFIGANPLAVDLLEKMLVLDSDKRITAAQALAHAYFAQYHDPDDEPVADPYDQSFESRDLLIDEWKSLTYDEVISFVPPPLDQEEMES
Experiment [15] shares this target. The note with it: at 1 µM.
Experiment [16] deals with Mitogen-activated protein kinase 11 (Homo sapiens) (UniProt Q15759). The note with it: at 0.1 µM.
Mitogen-activated protein kinase 11 (Homo sapiens), sequence (Q15759 whole entry): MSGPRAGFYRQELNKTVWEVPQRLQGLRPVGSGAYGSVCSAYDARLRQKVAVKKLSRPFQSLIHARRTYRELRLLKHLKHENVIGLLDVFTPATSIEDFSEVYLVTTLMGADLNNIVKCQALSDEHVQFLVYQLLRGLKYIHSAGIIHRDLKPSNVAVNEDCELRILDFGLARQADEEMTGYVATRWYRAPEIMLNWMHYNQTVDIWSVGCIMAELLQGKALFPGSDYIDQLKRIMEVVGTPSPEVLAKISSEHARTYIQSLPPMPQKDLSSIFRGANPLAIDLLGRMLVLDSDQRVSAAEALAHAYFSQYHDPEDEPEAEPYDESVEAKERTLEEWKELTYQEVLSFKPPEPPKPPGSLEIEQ
Experiment [17] shares this target. Conditions: at 1 µM.
In experiment [18] the target is T2, Mitogen-activated protein kinase 13 (Homo sapiens) (UniProt O15264).
T2 sequence (whole entry): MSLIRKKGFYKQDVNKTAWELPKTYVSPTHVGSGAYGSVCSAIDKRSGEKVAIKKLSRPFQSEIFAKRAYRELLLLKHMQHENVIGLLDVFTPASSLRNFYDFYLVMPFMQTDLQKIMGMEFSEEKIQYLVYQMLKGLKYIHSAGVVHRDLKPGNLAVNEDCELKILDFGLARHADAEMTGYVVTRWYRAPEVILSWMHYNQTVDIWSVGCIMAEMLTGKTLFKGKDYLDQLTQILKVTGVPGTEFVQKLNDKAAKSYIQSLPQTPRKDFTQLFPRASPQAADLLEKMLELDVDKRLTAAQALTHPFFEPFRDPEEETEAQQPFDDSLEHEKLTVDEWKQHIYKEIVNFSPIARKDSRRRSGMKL
The note with it: at 0.1 µM.

The target of experiment [19] is T2, Mitogen-activated protein kinase 13 (Homo sapiens). The note with it: at 1 µM.
Experiment [20] addresses T3, Mitogen-activated protein kinase 12 (Homo sapiens) (UniProt P53778).
T3 sequence (whole entry): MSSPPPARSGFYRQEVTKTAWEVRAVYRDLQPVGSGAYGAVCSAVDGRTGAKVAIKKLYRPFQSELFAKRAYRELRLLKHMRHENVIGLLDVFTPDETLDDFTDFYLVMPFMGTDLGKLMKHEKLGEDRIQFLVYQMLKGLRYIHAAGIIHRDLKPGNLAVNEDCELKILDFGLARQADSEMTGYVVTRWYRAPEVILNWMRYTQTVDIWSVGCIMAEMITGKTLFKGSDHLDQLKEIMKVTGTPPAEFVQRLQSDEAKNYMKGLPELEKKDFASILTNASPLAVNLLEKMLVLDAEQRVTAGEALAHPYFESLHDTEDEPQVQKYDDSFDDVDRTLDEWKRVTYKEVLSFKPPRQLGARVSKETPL
Conditions: at 0.1 µM.

Mitogen-activated protein kinase 1 (Homo sapiens), sequence (P28482 whole entry): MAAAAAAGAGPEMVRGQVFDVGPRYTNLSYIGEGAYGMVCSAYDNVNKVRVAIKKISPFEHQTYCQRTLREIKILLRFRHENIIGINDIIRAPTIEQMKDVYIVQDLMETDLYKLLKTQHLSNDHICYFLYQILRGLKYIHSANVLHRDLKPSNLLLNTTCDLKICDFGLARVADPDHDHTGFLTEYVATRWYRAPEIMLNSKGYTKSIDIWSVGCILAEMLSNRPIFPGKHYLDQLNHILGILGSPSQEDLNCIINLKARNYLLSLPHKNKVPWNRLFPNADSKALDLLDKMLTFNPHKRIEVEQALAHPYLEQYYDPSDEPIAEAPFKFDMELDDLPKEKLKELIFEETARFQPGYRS
Mitogen-activated protein kinase 3 (Homo sapiens), sequence (P27361 whole entry): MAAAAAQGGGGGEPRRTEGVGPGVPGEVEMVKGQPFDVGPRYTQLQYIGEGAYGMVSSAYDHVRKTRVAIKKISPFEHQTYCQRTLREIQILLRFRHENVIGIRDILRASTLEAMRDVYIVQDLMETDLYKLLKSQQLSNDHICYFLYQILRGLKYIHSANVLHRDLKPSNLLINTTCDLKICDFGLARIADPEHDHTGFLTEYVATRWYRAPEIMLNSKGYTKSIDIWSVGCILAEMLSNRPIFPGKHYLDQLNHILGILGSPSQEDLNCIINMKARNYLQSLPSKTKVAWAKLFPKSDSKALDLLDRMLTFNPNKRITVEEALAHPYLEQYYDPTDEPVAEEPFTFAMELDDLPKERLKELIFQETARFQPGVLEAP
Homeodomain-interacting protein kinase 1 (Homo sapiens), sequence (Q86Z02 whole entry, looked up): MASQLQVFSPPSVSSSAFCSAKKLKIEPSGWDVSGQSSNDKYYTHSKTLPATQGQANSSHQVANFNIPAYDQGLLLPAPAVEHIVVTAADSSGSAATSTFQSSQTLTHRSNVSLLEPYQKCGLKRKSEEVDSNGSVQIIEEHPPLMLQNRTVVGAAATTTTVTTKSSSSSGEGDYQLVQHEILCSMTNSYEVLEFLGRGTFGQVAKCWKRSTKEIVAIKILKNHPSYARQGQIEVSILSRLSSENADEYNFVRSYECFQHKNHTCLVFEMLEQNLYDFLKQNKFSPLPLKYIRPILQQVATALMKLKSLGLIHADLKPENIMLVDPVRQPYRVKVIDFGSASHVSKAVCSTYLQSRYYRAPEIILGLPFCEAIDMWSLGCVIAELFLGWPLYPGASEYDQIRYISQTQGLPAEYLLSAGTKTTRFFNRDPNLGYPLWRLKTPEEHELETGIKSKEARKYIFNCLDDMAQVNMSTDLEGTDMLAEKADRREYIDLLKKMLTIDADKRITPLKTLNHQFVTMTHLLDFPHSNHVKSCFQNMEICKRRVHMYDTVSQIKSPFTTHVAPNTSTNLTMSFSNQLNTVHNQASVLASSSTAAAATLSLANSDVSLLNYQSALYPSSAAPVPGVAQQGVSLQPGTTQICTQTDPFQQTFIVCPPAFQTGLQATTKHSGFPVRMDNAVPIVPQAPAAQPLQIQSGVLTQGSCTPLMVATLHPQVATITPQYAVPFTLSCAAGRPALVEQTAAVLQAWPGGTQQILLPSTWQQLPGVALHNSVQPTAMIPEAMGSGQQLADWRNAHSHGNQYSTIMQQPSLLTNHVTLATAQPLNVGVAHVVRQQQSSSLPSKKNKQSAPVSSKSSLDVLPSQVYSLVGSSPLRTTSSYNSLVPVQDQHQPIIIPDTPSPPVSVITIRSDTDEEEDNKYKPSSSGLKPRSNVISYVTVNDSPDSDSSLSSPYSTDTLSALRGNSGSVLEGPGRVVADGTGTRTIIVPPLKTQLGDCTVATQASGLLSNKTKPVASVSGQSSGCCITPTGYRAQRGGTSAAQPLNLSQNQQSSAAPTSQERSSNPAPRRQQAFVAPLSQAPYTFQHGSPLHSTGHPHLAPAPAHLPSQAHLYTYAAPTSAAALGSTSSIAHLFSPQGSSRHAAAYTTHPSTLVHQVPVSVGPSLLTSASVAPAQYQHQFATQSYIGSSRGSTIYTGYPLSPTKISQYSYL
SRSF protein kinase 3 (Homo sapiens), sequence (Q9UPE1 whole entry): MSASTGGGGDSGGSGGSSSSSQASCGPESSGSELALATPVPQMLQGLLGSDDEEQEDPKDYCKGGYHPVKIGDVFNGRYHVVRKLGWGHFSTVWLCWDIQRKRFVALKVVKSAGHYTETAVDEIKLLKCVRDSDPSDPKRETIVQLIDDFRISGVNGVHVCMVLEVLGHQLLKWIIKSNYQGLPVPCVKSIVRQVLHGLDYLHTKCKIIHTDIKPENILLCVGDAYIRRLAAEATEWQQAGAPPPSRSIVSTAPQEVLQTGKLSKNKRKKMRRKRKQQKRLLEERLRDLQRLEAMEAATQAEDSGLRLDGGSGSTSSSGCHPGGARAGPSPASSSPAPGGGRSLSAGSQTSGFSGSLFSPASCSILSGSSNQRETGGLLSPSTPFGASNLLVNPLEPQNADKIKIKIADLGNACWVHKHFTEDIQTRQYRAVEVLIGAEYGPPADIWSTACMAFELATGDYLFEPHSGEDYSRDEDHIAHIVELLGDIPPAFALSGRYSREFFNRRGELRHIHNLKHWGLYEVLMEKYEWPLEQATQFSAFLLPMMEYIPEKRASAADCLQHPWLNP
Mitogen-activated protein kinase 9 (Homo sapiens), sequence (P45984 whole entry, looked up): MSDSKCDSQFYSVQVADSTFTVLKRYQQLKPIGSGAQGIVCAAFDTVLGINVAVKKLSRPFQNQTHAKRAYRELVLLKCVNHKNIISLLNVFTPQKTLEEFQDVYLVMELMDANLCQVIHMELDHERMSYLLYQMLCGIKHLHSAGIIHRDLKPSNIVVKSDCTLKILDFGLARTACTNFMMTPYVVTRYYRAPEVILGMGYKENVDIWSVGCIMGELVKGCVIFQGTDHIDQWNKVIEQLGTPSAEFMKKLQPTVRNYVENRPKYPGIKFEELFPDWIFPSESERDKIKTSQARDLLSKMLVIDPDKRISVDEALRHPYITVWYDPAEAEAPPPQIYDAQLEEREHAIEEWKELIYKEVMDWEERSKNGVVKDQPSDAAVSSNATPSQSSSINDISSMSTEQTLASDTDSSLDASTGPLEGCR
Glycogen synthase kinase-3 beta (Homo sapiens), sequence (P49841 whole entry, looked up): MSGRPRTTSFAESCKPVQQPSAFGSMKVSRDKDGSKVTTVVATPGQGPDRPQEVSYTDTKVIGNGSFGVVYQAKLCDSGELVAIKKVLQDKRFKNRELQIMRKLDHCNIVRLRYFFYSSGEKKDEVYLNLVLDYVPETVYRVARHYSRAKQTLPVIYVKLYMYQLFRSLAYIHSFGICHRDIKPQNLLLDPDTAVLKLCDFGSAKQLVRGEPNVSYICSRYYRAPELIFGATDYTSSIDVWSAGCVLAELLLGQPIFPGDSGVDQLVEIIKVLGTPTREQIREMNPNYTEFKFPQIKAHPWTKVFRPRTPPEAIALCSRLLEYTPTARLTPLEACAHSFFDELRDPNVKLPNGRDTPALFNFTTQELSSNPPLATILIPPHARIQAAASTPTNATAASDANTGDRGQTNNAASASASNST

For `Fc1cccc(COc2ccc(Nc3ncnc4sc(-c5cccs5)cc34)cc2Cl)c1`, the inhibition is 5.88% in experiment [1]; -5.41% in experiment [2]; 2.04% in experiment [3]; 0.33% in experiment [4]; 1.31% in experiment [5]; 0.62% in experiment [6]. The inhibition was 1.01% in experiment [7]; 2.17% in experiment [8]; 1.6% in experiment [9]; 1.1% in experiment [10]; 1.8% in [11]; 0.46% in experiment [12]. The inhibition was 0.83% in experiment [13]; 0.93% in experiment [14]; 1.59% in [15]; -0.98% in experiment [16]; -0.33% in experiment [17]; 1.26% in experiment [18]. Also, the inhibition in [19] worked out at 0.64%; in experiment [20] it was 0.6%.

With `CN(C)c1cc2c(Nc3ccc4nc(Cc5ccccc5)[nH]c4c3)ncnc2cn1`, the inhibition in experiment [1] came out at 2.68%; in [2], 0.23%; in [3], 2.19%; in [4] it was 2.51%; in experiment [5], 4.06%; in [6], 10.2%. Moreover, the inhibition in experiment [7] was 1.8%; in [8], 4.86%; in [9], 6.26%; in experiment [10] it was 3.48%; in [11], 4.66%; in [12], -0.28%. The inhibition was -1.52% in experiment [13]; 6.65% in experiment [14]; 9.66% in [15]; 1.34% in [16]; 1.99% in [18]; 5.16% in experiment [19]. The inhibition in experiment [20] is 5.41%.

Take `COc1ccc(-c2ccncc2)cc1C(N)=O`: the inhibition in experiment [1] is 4.32%; in experiment [2], -2.78%; in [3], 3.84%; in experiment [4] it was 0.07%; in experiment [5] it was 4.19%; in [6], 4.22%. The inhibition came out at 5.45% in experiment [7]; 5.23% in experiment [8]; 6.46% in [9]; 3.61% in experiment [10]; 5.57% in experiment [11]; 0.64% in experiment [12]. Moreover, the inhibition in experiment [13] is -1.37%; in [14], 7.77%; in [15], 9.51%; in [16], -0.28%; in experiment [17], 5.04%; in experiment [18], 5.1%. Also, the inhibition was 6.16% in experiment [19] and 4.29% in experiment [20].

For `COc1cc2ncn(-c3cc(O[C@@H](C)c4ccccc4Cl)c(C(N)=O)s3)c2cc1OC`, the inhibition in experiment [1] was 5.97%; in [2] it was -0.99%; in experiment [3], 4.95%; in experiment [4] it was 2.88%; in [5], 22.1%; in experiment [6] it was 2.45%. In addition, the inhibition in [7] was 8.24%; in [8], 5.66%; in experiment [9], 6.55%; in experiment [10] it was 4.78%; in experiment [11] it was 3.07%; in [12] it was -3.53%. The inhibition in experiment [13] is -0.07%; in [14], 6.72%; in experiment [15] it was 7.39%; in experiment [16], 3.1%; in experiment [17], 2.35%; in [18], 4.76%. The inhibition turned out to be 3.82% in [19] and 3.18% in [20].

With `COc1ccc(COc2ccc(Cc3cnc(N)nc3N)cc2OC)cc1`, the inhibition in [2] was -1.6%; in [3], 0.13%; in [4], 2.52%; in [5], 4.49%; in experiment [6], 0.2%; in experiment [7], 0.51%. For the same compound, the inhibition is -1.03% in experiment [8]; -0.13% in experiment [9]; 0.6% in [10]; 0.29% in experiment [11]; 2.01% in experiment [12]; 0.79% in experiment [13]. In addition, the inhibition in experiment [14] is 0.58%; in experiment [15], 4.45%; in experiment [16], 2.44%; in experiment [17], 1%; in experiment [19] it was 0.37%; in experiment [20] it was -1.2%.

As to `CS(=O)(=O)CCNCc1nc(-c2ccc3ncnc(Nc4ccc(F)c(Cl)c4)c3c2)cs1`, the inhibition in experiment [1] was 1.99%; in experiment [2], 1.07%; in [3], 5.32%; in [4] it was 3.32%; in [5], 18.8%; in experiment [6] it was 1.61%. Moreover, the inhibition was determined as 4.55% in [7]; 4.72% in experiment [8]; 5.04% in [9]; 1.63% in experiment [10]; 3.66% in [11]; 2.2% in [12]. Further, the inhibition amounted to 1.52% in [13]; 2.36% in [14]; 5.56% in experiment [15]; 2.75% in experiment [16]; 5.6% in experiment [17]; 2.57% in experiment [18]. Further, the inhibition in experiment [19] was 1.21%; in experiment [20], 0.83%.

For the compound `CCn1c(-c2nonc2N)nc2c(C#CC(C)(C)O)nc(OC[C@@H](N)c3ccccc3)cc21`, the inhibition in experiment [1] was 76%; in experiment [2] it was 1.19%; in experiment [3] it was 13.3%; in [4], 1.04%; in [5], 8.34%; in experiment [6], -0.01%. Also, the inhibition was -0.83% in experiment [7]; -1.1% in [8]; 3.38% in experiment [9]; -3.17% in experiment [10]; 1.84% in experiment [11]; 0.05% in experiment [12]. The inhibition in experiment [13] is 3.01%; in experiment [14] it was 1.93%; in experiment [15], 1.14%; in experiment [16], -1.91%; in [17], 1.34%; in [18] it was -0.23%. Moreover, the values for the inhibition in experiment [19] and in experiment [20] were -0.87% and -1.46%, respectively.
